Results filed as inconclusive are left out. Activity calls are given as the source filed them. Unless noted, the call rests on the fitted dose curve; in most records, active means well fitted curve in either direction with a large enough effect (not every such curve was filed as active); inconclusive means small, poorly fitted or top-dose-only effect, or another doubt; inactive means flat fitted curve, though single readings scatter.
Columns and labels:
[1] = molecular target: Lysosomal acid glucosylceramidase (Homo sapiens) (UniProt P04062); experiment: Glucocerebrosidase-p2 (AID 348; in the data active means potency below about 10 µM; further: potency means the concentration at half of the fitted maximal effect); conditions: purified GBA, blue fluorogenic substrate, 40 min
Chain of Lysosomal acid glucosylceramidase (Homo sapiens) (P04062 whole entry, looked up): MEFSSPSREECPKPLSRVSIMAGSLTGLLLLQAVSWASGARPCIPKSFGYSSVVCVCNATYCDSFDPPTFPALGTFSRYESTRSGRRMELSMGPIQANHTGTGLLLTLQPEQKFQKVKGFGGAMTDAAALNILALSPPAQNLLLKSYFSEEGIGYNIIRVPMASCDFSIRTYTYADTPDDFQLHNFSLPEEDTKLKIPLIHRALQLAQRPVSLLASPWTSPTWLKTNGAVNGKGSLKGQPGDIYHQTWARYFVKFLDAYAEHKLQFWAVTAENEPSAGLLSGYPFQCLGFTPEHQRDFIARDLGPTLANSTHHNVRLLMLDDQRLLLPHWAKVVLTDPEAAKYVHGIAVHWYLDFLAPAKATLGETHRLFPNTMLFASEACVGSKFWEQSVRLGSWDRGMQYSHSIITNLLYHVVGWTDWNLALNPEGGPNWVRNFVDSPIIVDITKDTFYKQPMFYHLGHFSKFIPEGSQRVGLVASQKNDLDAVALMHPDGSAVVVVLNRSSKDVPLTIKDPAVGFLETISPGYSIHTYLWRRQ
Procedure, shortened: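 Compounds titrated from 0.6 nM upwards against 0.2 nM enzyme in pH 5.9 citric acid/KH2PO4, taurocholate, tween-20; blue fluorogenic substrate 80 uM, 40 min room temperature, stopped and read Ex 365/Em 440 for AC50.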

[2] = AP1 Signaling Pathway (AID 357); conditions: ME-180 AP-1-bla reporter, EGF-induced, beta-lactamase ratio, 5 h; at 7.69 µM (top of the series) unless noted;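 further: ME-180 reporter cells stimulated with EGF at its EC50 level; on the % scale 0 is the no-effect control and ±100 the full control effect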
Procedure, shortened: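 Beta-lactamase reporter under AP-1 response element, ME-180 background. Stimulus: EC50 EGF. Compound exposure 5 h, 37 °C. Detection: CCF4, 2.5 h RT, 460/530 nm. Values: AC50 from titration.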

[3] = molecular target: Cytochrome P450 1A2 (Homo sapiens) (UniProt P05177); experiment: p450-cyp1a2 (AID 410; calls by dose curve; further: potency means the concentration at half of the fitted maximal effect;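 on activity change, negative = inhibition: -100% = full effect of reference inhibitor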); conditions: recombinant CYP1A2, luciferin-ME demethylation, luminescence; series mostly up to 11.4 µM
Chain of Cytochrome P450 1A2 (Homo sapiens) (P05177 whole entry, looked up): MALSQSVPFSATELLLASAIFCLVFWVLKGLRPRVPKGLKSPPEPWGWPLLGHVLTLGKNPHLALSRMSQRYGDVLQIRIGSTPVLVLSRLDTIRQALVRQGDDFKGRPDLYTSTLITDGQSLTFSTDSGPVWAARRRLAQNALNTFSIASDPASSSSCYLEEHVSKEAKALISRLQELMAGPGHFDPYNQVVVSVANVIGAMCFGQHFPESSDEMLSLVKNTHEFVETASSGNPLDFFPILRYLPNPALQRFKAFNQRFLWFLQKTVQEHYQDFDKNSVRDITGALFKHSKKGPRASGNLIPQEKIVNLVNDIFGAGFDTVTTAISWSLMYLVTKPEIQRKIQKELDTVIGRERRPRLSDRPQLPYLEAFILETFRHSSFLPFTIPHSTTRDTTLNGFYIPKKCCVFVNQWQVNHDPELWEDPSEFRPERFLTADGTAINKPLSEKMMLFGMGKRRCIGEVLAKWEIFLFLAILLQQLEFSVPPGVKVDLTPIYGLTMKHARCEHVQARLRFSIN
Procedure, shortened: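 Human CYP1A2 (20nM) demethylated Luciferin-ME at its Km (100uM) in 100mM KPO4. After 10 min compound preincubation, NADPH regeneration ran the reaction 60 min at room temperature. Luciferin was read by luminescence, normalized to 57 uM furafylline.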

[4] = NFAT Signaling Pathway (AID 444); conditions: Jurkat NFAT-bla M1, carbachol, beta-lactamase ratio, 5 h; at 7.69 µM (top of the series) unless noted;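 further: carbachol stimulus at about its EC50 of 1 µM final; on the % scale 0 is the no-effect control and ±100 the full control effect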
Procedure, shortened: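 Jurkat cells with NFAT-driven β-lactamase reporter and co-expressed M1 receptor, stimulated with carbachol (final 1 uM, ~EC50), compound titration, 5 h at 37 °C. CCF4 loaded 1 h at RT; 460/530 nm ratio gave %activity and AC50.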

[5] = Stat Signaling Pathway (AID 446); conditions: ME-180 SIE beta-lactamase reporter, IL-6 stimulated, 5 h; at 7.69 µM (top of the series) unless noted;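 further: ME-180 cervical cancer cells given 40 pM IL-6 alongside compound; SIE-controlled beta-lactamase reporter measured as 460/530 nm FRET emission ratio; on the % scale 0 is the no-effect control and ±100 the full control effect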
Procedure, shortened: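 ME-180 cells carrying a SIE-driven beta-lactamase reporter are stimulated with 40 pM IL-6 for 5 h at 37C in the presence of compound. The 460/530 nm FRET substrate ratio is read after 2.5 h at RT. Data are normalised to 300 pM IL-6 and to 125 nM JAK inhibitor controls.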

[6] = molecular target: Glucocorticoid receptor (Homo sapiens) (UniProt P04150); experiment: GR-GFP Redistribution (AID 450;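 active means compounds whose dose series gives a full or clear partial fitted curve of increased nuclear translocation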; further: potency means the concentration at half of the fitted maximal effect); conditions: U2OS GR-GFP nuclear translocation, laser cytometry, 2 h
Chain of Glucocorticoid receptor (Homo sapiens) (P04150 whole entry, looked up, the tested form may be a part): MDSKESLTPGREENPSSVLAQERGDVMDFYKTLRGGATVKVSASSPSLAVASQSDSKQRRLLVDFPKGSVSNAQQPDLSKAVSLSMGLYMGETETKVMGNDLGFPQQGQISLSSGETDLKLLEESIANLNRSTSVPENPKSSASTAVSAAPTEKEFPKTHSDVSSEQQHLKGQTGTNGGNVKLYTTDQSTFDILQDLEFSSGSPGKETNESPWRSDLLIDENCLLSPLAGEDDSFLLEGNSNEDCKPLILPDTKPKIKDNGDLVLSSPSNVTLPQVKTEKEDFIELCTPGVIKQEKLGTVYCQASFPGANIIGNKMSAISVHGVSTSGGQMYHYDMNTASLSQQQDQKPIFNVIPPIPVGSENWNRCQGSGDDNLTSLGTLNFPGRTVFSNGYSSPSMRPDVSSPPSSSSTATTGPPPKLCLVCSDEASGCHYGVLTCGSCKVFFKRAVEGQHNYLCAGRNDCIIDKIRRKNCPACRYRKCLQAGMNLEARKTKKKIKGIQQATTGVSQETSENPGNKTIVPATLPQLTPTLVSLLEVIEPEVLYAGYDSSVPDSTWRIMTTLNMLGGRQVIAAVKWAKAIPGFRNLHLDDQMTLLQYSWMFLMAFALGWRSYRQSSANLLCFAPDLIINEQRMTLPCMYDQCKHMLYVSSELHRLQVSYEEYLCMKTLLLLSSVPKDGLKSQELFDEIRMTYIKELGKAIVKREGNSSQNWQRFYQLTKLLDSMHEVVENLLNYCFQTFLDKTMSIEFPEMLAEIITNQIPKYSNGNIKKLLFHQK

[7] = molecular target: Glucocorticoid receptor (Homo sapiens) (UniProt P04150); experiment: GR-EFC Redistribution (AID 451; calls by dose curve; further: potency means the concentration at half of the fitted maximal effect); conditions: CHO-K1 GR-EFC translocation, beta-gal luminescence, 2 h
Procedure, shortened: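 CHO-K1 cells expressing nuclear EA and GR-ED fragments of b-gal; compounds titrated up to 46 uM final, 2 h at 37 C. GR nuclear translocation read as complemented b-gal luminescence after 1 h RT detection.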

[8] = molecular target: Mitogen-activated protein kinase 10 (Mus musculus) (UniProt Q61831); experiment: JNK3 AlphaScreen Assay (AID 530); conditions: JNK3 lysate, c-Jun phosphorylation; series mostly up to 11.4 µM;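 further: kinase came from lysate of stimulated human HepG2 cells; signal reports phosphorylation of biotinylated GST-cJun 1-79 at Ser73 with 10 µM ATP; on the % scale 0 is the no-effect control and ±100 the full control effect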
Procedure, shortened: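 qHTS format: compounds tested as titrations against IL-1beta/TNF-alpha-activated HepG2 lysate JNK3 with biotin-GST-cJun substrate and 10 uM ATP at room temperature. Loss of anti-phospho-cJun AlphaScreen signal indicates inhibition.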

[9] = molecular target: 3',5'-cyclic-AMP phosphodiesterase 4B (Homo sapiens) (UniProt Q07343); experiment: qHTS Assay for Inhibitors of PDE-IV (AID 607; active means well fitted activation curve with a large enough effect in the main read-out, with a control signal flat, not every such curve was filed as active; further: % of control where 0% means no effect); conditions: HEK293 ACTOne CNG channel cells, membrane potential fluorescence; series mostly up to 22.9 µM
Chain of 3',5'-cyclic-AMP phosphodiesterase 4B (Homo sapiens) (Q07343 whole entry, looked up): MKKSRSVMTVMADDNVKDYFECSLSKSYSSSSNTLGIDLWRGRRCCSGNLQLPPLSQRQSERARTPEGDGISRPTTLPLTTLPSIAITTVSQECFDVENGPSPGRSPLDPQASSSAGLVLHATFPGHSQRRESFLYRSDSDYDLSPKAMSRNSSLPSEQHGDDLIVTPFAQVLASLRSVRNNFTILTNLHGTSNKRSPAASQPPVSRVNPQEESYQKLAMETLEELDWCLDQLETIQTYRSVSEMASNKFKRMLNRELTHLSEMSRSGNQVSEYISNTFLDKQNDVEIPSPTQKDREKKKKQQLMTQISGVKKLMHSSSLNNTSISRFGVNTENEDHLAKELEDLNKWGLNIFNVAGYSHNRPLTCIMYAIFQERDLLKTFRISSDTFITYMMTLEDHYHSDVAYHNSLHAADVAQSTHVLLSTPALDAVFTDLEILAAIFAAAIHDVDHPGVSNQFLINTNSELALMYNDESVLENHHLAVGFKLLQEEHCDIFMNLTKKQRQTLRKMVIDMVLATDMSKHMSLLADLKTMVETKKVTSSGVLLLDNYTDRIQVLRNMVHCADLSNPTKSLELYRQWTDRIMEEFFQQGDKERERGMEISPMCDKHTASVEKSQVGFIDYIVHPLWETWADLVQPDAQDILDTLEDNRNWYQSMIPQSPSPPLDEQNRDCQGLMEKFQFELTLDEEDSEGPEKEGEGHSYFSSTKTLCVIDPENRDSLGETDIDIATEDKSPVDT
Procedure, shortened: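 HEK293 ACTOne cells with CNG channel (1000/well), endogenous PDE4; membrane potential dye, compounds up to 22.9 uM final. Fluorescence Ex 535/Em 590; RO 20-1724 (100 uM final) as reference.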

[10] = molecular target: Cytochrome P450 2C9 (Homo sapiens) (UniProt P11712); experiment: qHTS Assay for Inhibitors and Substrates of Cytochrome P450 2C9 (AID 883; active means well fitted curve in the direction sought with a large enough effect; an effect the other way counts as inactive or inconclusive; further: nearly all actives have a fitted effect of over 60% in size; further: potency means the concentration at half of the fitted maximal effect); conditions: recombinant CYP2C9, luciferin-H luminescence, 60 min; series mostly up to 11.4 µM
Chain of Cytochrome P450 2C9 (Homo sapiens) (P11712 whole entry, looked up): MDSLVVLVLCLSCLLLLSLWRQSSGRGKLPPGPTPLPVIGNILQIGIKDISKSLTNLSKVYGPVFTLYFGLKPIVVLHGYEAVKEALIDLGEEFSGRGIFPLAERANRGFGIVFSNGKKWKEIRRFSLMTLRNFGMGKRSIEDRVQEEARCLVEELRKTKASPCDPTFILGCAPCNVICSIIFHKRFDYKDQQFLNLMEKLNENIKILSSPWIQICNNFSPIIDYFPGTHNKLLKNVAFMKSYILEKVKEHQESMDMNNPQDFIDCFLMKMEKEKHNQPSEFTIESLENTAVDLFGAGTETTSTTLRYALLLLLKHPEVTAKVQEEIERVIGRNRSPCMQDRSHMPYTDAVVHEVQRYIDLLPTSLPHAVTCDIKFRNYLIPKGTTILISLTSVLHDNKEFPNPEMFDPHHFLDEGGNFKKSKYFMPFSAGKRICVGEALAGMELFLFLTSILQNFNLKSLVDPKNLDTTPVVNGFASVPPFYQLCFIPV
Procedure, shortened: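 Human CYP2C9 (10nM) with Luciferin-H at 100uM (its KM) in 25mM KPO4; compound preincubated 10 min at 37C, then NADPH regeneration for 60 min at 37C. Luciferin read by luminescence after detection reagent; normalized to 57uM sulphaphenazole as full inhibition.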

[11] = molecular target: Cytochrome P450 3A4 (Homo sapiens) (UniProt P08684); experiment: qHTS Assay for Inhibitors and Substrates of Cytochrome P450 3A4 (AID 884; active means well fitted curve in the direction sought with a large enough effect; an effect the other way counts as inactive or inconclusive; further: nearly all actives have a fitted effect of over 50% in size; further: potency means the concentration at half of the fitted maximal effect); conditions: recombinant CYP3A4, Luciferin-PPXE luminescence; series mostly up to 57.1 µM
Chain of Cytochrome P450 3A4 (Homo sapiens) (P08684 whole entry, looked up): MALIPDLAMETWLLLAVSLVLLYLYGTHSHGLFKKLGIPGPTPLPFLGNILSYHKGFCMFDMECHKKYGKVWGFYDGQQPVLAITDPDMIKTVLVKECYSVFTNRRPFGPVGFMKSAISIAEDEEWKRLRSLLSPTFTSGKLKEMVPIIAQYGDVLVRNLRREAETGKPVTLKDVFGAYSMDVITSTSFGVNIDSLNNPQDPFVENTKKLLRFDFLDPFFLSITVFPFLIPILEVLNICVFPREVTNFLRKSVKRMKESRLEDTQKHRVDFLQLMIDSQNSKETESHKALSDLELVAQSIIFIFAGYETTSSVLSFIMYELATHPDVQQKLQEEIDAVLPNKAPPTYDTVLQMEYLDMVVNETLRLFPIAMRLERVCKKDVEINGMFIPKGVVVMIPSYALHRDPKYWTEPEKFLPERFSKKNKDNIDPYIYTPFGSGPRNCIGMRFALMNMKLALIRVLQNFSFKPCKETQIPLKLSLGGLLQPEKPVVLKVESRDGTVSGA
Procedure, shortened: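 20 nM human CYP3A4 with 25 uM Luciferin-PPXE (at KM) in 200 mM KPO4, preincubated 10 min with compound; NADPH regeneration started a 60 min RT reaction. Luciferin detected by luminescence, normalized to 57 uM ketoconazole as full inhibition.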

[12] = molecular target: Cytochrome P450 2D6 (Homo sapiens) (UniProt P10635); experiment: qHTS Assay for Inhibitors and Substrates of Cytochrome P450 2D6 (AID 891; active means well fitted curve in the direction sought with a large enough effect; an effect the other way counts as inactive or inconclusive;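 further: luciferin methyl ether substrate demethylated by CYP2D6 with NADPH regeneration; on the % scale 0 is the no-effect control and ±100 the full control effect; nearly all actives have a fitted effect of over 60% in size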); conditions: recombinant CYP2D6, luciferin-ME EGE luminescence; series mostly up to 11.4 µM
Chain of Cytochrome P450 2D6 (Homo sapiens) (P10635 whole entry, looked up): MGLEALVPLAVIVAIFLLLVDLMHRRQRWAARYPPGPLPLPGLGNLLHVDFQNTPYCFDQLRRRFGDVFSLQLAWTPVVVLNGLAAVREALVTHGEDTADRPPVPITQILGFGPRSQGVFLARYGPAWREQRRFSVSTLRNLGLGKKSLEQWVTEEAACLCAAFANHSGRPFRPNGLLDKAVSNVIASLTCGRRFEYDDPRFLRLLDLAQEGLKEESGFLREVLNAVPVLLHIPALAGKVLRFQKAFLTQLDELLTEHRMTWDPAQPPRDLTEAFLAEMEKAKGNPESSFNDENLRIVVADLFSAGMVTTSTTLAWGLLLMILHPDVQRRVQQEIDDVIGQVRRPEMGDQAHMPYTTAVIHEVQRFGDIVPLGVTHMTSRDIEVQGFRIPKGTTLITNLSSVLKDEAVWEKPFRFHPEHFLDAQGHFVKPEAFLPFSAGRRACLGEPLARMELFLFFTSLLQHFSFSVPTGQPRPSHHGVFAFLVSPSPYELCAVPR
Procedure, shortened: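 Human CYP2D6 (5 nM) with 30 uM Luciferin-ME EGE (at Km) in 100 mM KPO4, compound preincubated 10 min, then NADPH regeneration system for 60 min at room temperature. Luciferin read by luminescence; normalized to 1.43 uM quinidine.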

[13] = molecular target: Cytochrome P450 2C19 (Homo sapiens) (UniProt P33261); experiment: qHTS Assay for Inhibitors and Substrates of Cytochrome P450 2C19 (AID 899; active means well fitted curve in the direction sought with a large enough effect; an effect the other way counts as inactive or inconclusive; further: nearly all actives have a fitted effect of over 60% in size; further: potency means the concentration at half of the fitted maximal effect); conditions: recombinant CYP2C19, luciferin-H EGE luminescence; series mostly up to 11.4 µM
Chain of Cytochrome P450 2C19 (Homo sapiens) (P33261 whole entry, looked up): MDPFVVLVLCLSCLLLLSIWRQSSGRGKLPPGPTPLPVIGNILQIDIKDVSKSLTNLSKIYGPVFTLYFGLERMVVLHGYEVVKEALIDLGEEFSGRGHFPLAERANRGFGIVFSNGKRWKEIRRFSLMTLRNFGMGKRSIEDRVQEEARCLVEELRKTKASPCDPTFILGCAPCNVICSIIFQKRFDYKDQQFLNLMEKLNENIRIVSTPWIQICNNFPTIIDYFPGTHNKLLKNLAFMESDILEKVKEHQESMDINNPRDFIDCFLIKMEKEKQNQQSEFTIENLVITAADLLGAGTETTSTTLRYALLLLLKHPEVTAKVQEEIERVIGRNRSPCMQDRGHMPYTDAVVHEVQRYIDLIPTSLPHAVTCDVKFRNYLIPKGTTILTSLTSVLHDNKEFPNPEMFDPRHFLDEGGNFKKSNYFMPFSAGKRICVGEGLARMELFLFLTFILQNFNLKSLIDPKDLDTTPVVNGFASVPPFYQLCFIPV
Procedure, shortened: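 5 nM human CYP2C19 with 10uM Luciferin-H EGE (at KM) in 50mM KPO4, compound preincubated 10 min at 37C, then NADPH regeneration for 60 min at 37C. Luciferin read by luminescence after detection reagent; normalized to 57uM ketoconazole as full inhibition.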

[14] = molecular target: Cytochrome P450 3A4 (Homo sapiens) (UniProt P08684); experiment: qHTS Assay for Activators of Cytochrome P450 3A4 (AID 885; active means well fitted curve in the direction sought with a large enough effect; an effect the other way counts as inactive or inconclusive; further: nearly all actives have a fitted effect of over 65% in size); conditions: recombinant CYP3A4, Luciferin-PPXE luminescence, 60 min; series mostly up to 11.4 µM
Procedure, shortened: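 Human CYP3A4 (20 nM) with Luciferin-PPXE at 25 uM (its KM) in 200 mM KPO4; 10 min compound preincubation, then NADPH regeneration and 60 min reaction at RT. Luciferin read by luminescence; normalized to 57 uM ketoconazole full inhibition.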

[15] = qHTS Assay for Identification of Small Molecule Agonists for Hypoxia Response Element Signaling Pathway (AID 914; active means well fitted activation curve with a large enough effect in the signal ratio, with a control signal flat, not every such curve was filed as active; the % refers to the signal ratio; further: % of control where 0% means no effect); conditions: ME-180 (cervical carcinoma) HRE-bla reporter, beta-lactamase ratio, CoCl2, 17 h; activation: hits give high values
Procedure, shortened: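 Cells were plated overnight, pin-dosed with compound in a titration series, co-stimulated with EC50 CoCl2 and incubated 17 hours at 37 degrees Celsius. CCF4 substrate was then loaded, and AC50 values came from the 460nm/530nm ratio.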

O=C(O)CCCSc1nc2ccccc2s1
inactive: Potency [1] > 11.4 µM | activity change, negative = inhibition [2] 1.43% | Potency [3] | activity change, negative = inhibition [4] -19.5% | activity, negative = inhibition [5] 4.62% | Potency [6] > 46 µM | Potency [7] > 9.22 µM | Potency [8] | Potency [9]

O=C(O)CSC1=NCCN1
inactive: Potency [1] > 11.4 µM | activity change, negative = inhibition [2] 17% | Potency [3] | activity change, negative = inhibition [4] 7.29% | activity, negative = inhibition [5] 4.64% | Potency [6] > 46 µM | Potency [7] > 9.22 µM | Potency [8] | Potency [9] | Potency [10] | activity change, negative = inhibition [11] 7.95% [at 11.4 µM] | Potency [12] | Potency [13]

Cc1c(Cl)cccc1NC(=O)C[C@H]1Sc2ccccc2NC1=O
inactive: Potency [1] > 11.4 µM | activity change, negative = inhibition [2] -17.8% | activity change, negative = inhibition [3] -23.2% [at 2.29 µM] | activity change, negative = inhibition [4] 7.2% | activity, negative = inhibition [5] 6.79% | Potency [6] > 46 µM | Potency [7] > 9.22 µM | Potency [8] | Potency [9] | Potency [10] | Potency [14]

CC1(C)[C@@H]2CC[C@]1(C)[C@@H](OC(=O)/C=C\c1ccccc1)C2
inactive: Potency [1] > 11.4 µM | activity change, negative = inhibition [2] 5.51% | activity change, negative = inhibition [3] -3.4% [at 2.29 µM] | activity change, negative = inhibition [4] -17.9% | activity, negative = inhibition [5] 21.7% | Potency [6] > 46 µM | Potency [7] > 9.22 µM | Potency [8] | Potency [9]

CC(C)CO[C@H](c1ccc2c(c1)OCO2)[C@H](C)Br
active: Potency [3] 0.631 µM | Potency [10] 2 µM | Potency [11] 3.16 µM
inactive: Potency [1] > 11.4 µM | activity change, negative = inhibition [2] -13.4% | activity change, negative = inhibition [4] -8.77% | activity, negative = inhibition [5] 7% | Potency [6] > 46 µM | Potency [7] > 9.22 µM | Potency [8] | Potency [9] | Potency [14]

Cc1ccc(S(=O)(=O)NC(=O)OC23COCN2COC3)cc1
inactive: Potency [1] > 11.4 µM | activity change, negative = inhibition [2] 8.05% | Potency [3] | activity change, negative = inhibition [4] 27.6% | activity, negative = inhibition [5] 15.3% | Potency [6] > 46 µM | Potency [7] > 9.22 µM | Potency [8] | Potency [9]

CN(C)Cc1cc(C(C)(C)C)ccc1-c1ccc(C(C)(C)C)cc1CN(C)C
inactive: Potency [1] > 11.4 µM | activity change, negative = inhibition [2] 4.9% | activity change, negative = inhibition [3] -17.9% [at 2.29 µM] | activity change, negative = inhibition [4] 5.47% | activity, negative = inhibition [5] 1.89% | Potency [6] > 46 µM | Potency [7] > 9.22 µM | Potency [8] | Potency [9]

N#CNC(N)=Nc1ccc(Cl)cc1
inactive: Potency [1] > 11.4 µM | activity change, negative = inhibition [2] 5.32% | activity change, negative = inhibition [4] 2.31% | activity, negative = inhibition [5] -1.86% | Potency [6] > 46 µM | Potency [7] > 9.22 µM | Potency [8] | Potency [9] | Potency [10] | activity change, negative = inhibition [11] -49.7% [at 11.4 µM] | Potency [13]
active: Potency [3] 3.98 µM

COc1ccc(/C=C(\C#N)C(N)=O)c(OC)c1
inactive: Potency [1] > 11.4 µM | activity change, negative = inhibition [2] 2.38% | activity change, negative = inhibition [4] 17.1% | activity, negative = inhibition [5] 3.37% | Potency [6] > 46 µM | Potency [7] > 9.22 µM | Potency [8] | Potency [9] | Potency [10] | Potency [14] | activation [15] -21.9%
active: Potency [3] 1.58 µM

CN(C)Cc1cc(Cl)c(O)c(CN(C)C)c1
inactive: Potency [1] > 11.4 µM | activity change, negative = inhibition [2] 0.0803% | Potency [3] | activity change, negative = inhibition [4] 15.1% | activity, negative = inhibition [5] -1.91% | Potency [6] > 46 µM | Potency [7] > 9.22 µM | Potency [8] | Potency [9]

CC(CCC(=O)O)(c1cc(Br)c(O)c(Br)c1)c1cc(Br)c(O)c(Br)c1
inactive: Potency [1] > 11.4 µM | activity change, negative = inhibition [2] 17.5% | activity change, negative = inhibition [3] -17.9% [at 2.29 µM] | activity change, negative = inhibition [4] 3.8% | activity, negative = inhibition [5] 0.505% | Potency [6] > 46 µM | Potency [7] > 9.22 µM | Potency [8] | Potency [9]
active: Potency [10] 3.16 µM

Oc1cccc2ccc(SSc3ccc4cccc(O)c4n3)nc12
active: Potency [3] 3.16 µM | Potency [10] 1.58 µM | Potency [13] 3.16 µM
inactive: Potency [1] > 11.4 µM | activity change, negative = inhibition [2] 1.21% | activity change, negative = inhibition [4] -22.6% | activity, negative = inhibition [5] -15.4% | Potency [6] > 46 µM | Potency [7] > 9.22 µM | Potency [8] | Potency [9] | Potency [14]

CS(=O)(=O)N(CC(=O)O)Cc1ccccc1
inactive: Potency [1] > 11.4 µM | activity change, negative = inhibition [2] 13.2% | Potency [3] | activity change, negative = inhibition [4] 14.9% | activity, negative = inhibition [5] 10.2% | Potency [6] > 46 µM | Potency [7] > 9.22 µM | Potency [8] | Potency [9]

O=C(O)CC(CC(=O)O)n1cccc1
inactive: Potency [1] > 11.4 µM | activity change, negative = inhibition [2] 5.34% | Potency [3] | activity change, negative = inhibition [4] 8.97% | activity, negative = inhibition [5] -7.74% | Potency [6] > 46 µM | Potency [7] > 9.22 µM | Potency [8] | Potency [9] | Potency [10] | activity change, negative = inhibition [11] -36.6% [at 11.4 µM] | Potency [13]

— PubChem BioAssay (NCATS)
